# Reference: PubChem BioAssay (EPA / NIEHS)
# Records with an inconclusive call do not appear. Activity calls are given as the source filed them. The calls were made as follows, unless noted: active = hit-call score of the fitted dose curve at least 0.9, where 1 is the maximum; inactive = score below 0.9.
# How the values were obtained:
# [1] = ACEA_ER_80hr: ACEA Biosciences xCELLigence Real-Time Cell Analysis on Estrogen Receptor Agonism for Proliferation (AID 2282667; active = hit-call score of the fitted dose curve at least 0.9, where 1 is the maximum); settings: T47D proliferation, impedance (xCELLigence), 80 h
# Summary of the method: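 T47D human breast cells were seeded on electrode plates, monitored overnight, then exposed continuously to compounds in eight-point 1:4 dilutions from 100 uM (max 0.5% DMSO). Impedance-based growth was read at 80 h, fitted upward relative to DMSO.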
# [2] = ATG_CRE_CIS: Attagene CIS-FACTORIAL HepG2 Assay for human cAMP Responsive Element (CRE) binding protein 3 (AID 2282926); settings: HepG2 CRE cis-reporter, Attagene multiplexed mRNA; actives raise or lower the signal
# Summary of the method: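 HepG2 cells transiently transfected with a multiplexed reporter library (CRE-driven unit among them) were dosed for 24 h. Reporter mRNA was quantified by RT-PCR, fluorescent labelling, HpaI digestion and capillary electrophoresis, with bidirectional fitting against DMSO baseline.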
# [3] = ATG_CMV_CIS: Attagene CIS-FACTORIAL HepG2 Assay for human CMV (Internal Marker) (AID 2282928); settings: HepG2 CMV promoter reporter, transcription factor profiling; actives raise or lower the signal;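 also: endpoint acts as a background internal control marker rather than a target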
# Summary of the method: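 HepG2 cells transiently transfected with multiple cis-regulated reporter units; 24 h compound exposure. Reporter mRNA quantified by RT-PCR, 6-FAM primer-extension labeling, HpaI digestion and capillary electrophoresis; bidirectional fitting against DMSO baseline.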
# [4] = ATG_DR4_LXR_CIS: Attagene CIS-FACTORIAL HepG2 Assay for human Liver X Receptor (LXR), DR4 submotif (AID 2282929); settings: HepG2 Attagene DR4 cis-reporter, mRNA transcription; actives raise or lower the signal
# Summary of the method: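 HepG2, transient MRTU transfection, cis-element (DR4) promoter; 24 h compound exposure; total RNA → oligo(dT) RT → PCR → 6-FAM primer extension → HpaI cut → CE. Gain/loss vs DMSO, bidirectional fit.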
# [5] = target: Aryl hydrocarbon receptor (Homo sapiens) (UniProt P35869); test: ATG_Ahr_CIS: Attagene CIS-FACTORIAL HepG2 Assay for human Aryl Hydrocarbon Receptor (Ahr) (AID 2282930); settings: HepG2 AhR cis-factorial reporter transcription; actives raise or lower the signal
# Summary of the method: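 Transient MRTU transfection of HepG2 → 24 h compound exposure → total RNA, oligo(dT) RT → PCR, 6-FAM extension, HpaI cut → CE fluorescence. DMSO = baseline; bidirectional curve fit.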
# [6] = ATG_AP_1_CIS: Attagene CIS-FACTORIAL HepG2 Assay for human Activator Protein 1 (AP-1) (AID 2282931); settings: HepG2 Attagene cis-factorial AP-1 reporter mRNA; actives raise or lower the signal
# Summary of the method: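 Transient MRTU transfection of HepG2 → 24 h chemical treatment → RNA isolation, RT-PCR, 6-FAM labelling, HpaI digest → capillary electrophoresis. Fit: bidirectional, DMSO negative control.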
# [7] = ATG_AP_2_CIS: Attagene CIS-FACTORIAL HepG2 Assay for human Activator Protein 2 (AP-2) (AID 2282932); settings: HepG2 AP-2 cis-reporter, Attagene transcription factor profiling; actives raise or lower the signal
# Summary of the method: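 Step one: transient transfection of HepG2 with reporter transcription units. Step two: 24 h chemical exposure. Step three: RNA extraction, RT-PCR, labelled fragment analysis by capillary electrophoresis; DMSO serves as baseline.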
# [8] = ATG_BRE_CIS: Attagene CIS-FACTORIAL HepG2 Assay for human Bone Morphogenetic Protein (BMP) Response Element (BRE) (AID 2282933); settings: HepG2 BMP response element reporter, Attagene transcription factor profiling; actives raise or lower the signal
# Summary of the method: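 Fluorescence-labelled reporter cDNA fragments, separated by capillary electrophoresis, gave the signal for this component of a 52-readout multiplex. HepG2 cells were transfected, exposed to chemicals for 24 h, and compared with DMSO using bidirectional fitting.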
# [9] = target: Retinoic acid receptor alpha (Homo sapiens) (UniProt P10276); test: ATG_DR5_RAR_CIS: Attagene CIS-FACTORIAL HepG2 Assay for human Retinoic Acid Receptor Alpha (RARE), DR5 submotif (AID 2282934); settings: HepG2 Attagene cis-factorial RARE DR5 reporter, mRNA; actives raise or lower the signal;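 as to AC50: reporter responds to endogenous RAR alpha beta and gamma in HepG2 not RARA alone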
# Summary of the method: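 Transient MRTU transfection of HepG2; 24 h compound treatment; TriZol RNA, oligo(dT) RT, PCR, FAM labelling, capillary electrophoresis. Bidirectional fit vs DMSO. Endogenous TF activity at DR5 RARE.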
# [10] = target: Transcription factor E2F1 (Homo sapiens) (UniProt Q01094); test: ATG_E2F_CIS: Attagene CIS-FACTORIAL HepG2 Assay for human E2F Transcription Factor 1 (AID 2282935); settings: HepG2 Attagene cis-reporter, E2F reporter RNA transcripts; actives raise or lower the signal
# Summary of the method: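 Total RNA from 24 h-treated, reporter-transfected HepG2 cells undergoes DNase I treatment, oligo(dT) reverse transcription, PCR and 6-FAM primer extension before capillary electrophoresis.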
# [11] = ATG_E_Box_CIS: Attagene CIS-FACTORIAL HepG2 Assay for human Enhancer Box (E-box) (AID 2282936); settings: HepG2 E-box cis-reporter transcription, actives raise or lower the signal
# Summary of the method: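 DMSO served as negative control and baseline for bidirectional fitting. Human hepatoma HepG2 cells, transiently transfected with cis-reporter constructs, were dosed 24 h; reporter mRNA read by RT-PCR and capillary electrophoresis.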
# [12] = ATG_M_61_CIS: Attagene CIS-FACTORIAL HepG2 Assay for M61 Transcription Factor (Internal Marker) (AID 2282937); settings: HepG2 Attagene CIS-FACTORIAL M61 internal marker reporter; actives raise or lower the signal
# Summary of the method: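 Human liver HepG2, transient MRTU transfection (cis promoter elements), 24 h compound. Total RNA → oligo(dT) RT → PCR → FAM label → HpaI → CE. Internal background marker; bidirectional fitting, DMSO = baseline.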
# [13] = ATG_EGR_CIS: Attagene CIS-FACTORIAL HepG2 Assay for human Early Growth Response 1 (EGR1) (AID 2282938); settings: HepG2 Attagene CIS-FACTORIAL EGR reporter mRNA; actives raise or lower the signal
# Summary of the method: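 Transient transfection of human HepG2 with multiple cis-regulated reporter units, chemical exposure 24 h, total RNA isolated. Reverse transcription, PCR, fluorescent labelling and capillary electrophoresis quantify reporter transcripts; activity fitted bidirectionally against DMSO.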
# [14] = ATG_M_19_CIS: Attagene CIS-FACTORIAL HepG2 Assay for M19 Transcription Factor (Internal Marker) (AID 2282939); settings: HepG2 Attagene CIS-FACTORIAL M19 internal marker reporter; actives raise or lower the signal
# Summary of the method: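 HepG2, MRTU transient transfection, 24 h dosing. Total RNA → RT-PCR → 6-FAM primer extension → HpaI digest → CE fluorescence. Bidirectional curve fit, DMSO negative control.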
# [15] = ATG_ERE_CIS: Attagene CIS-FACTORIAL HepG2 Assay for Estrogen Response Element (ERE) (AID 2282940); settings: HepG2 ERE cis-reporter, Attagene RNA transcript; actives raise or lower the signal
# Summary of the method: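 After a 24 h chemical treatment, RNA from reporter-transfected HepG2 cells is reverse-transcribed, PCR-amplified and fluorescently labelled. Fragments separated by capillary electrophoresis give reporter signal; DMSO serves as negative control.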
# [16] = ATG_Ets_CIS: Attagene CIS-FACTORIAL HepG2 Assay for human Erythroblast Transformation Specific (ETS) (AID 2282941); settings: HepG2 ETS cis-reporter transcription, actives raise or lower the signal
# Summary of the method: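 HepG2 cells transiently transfected with cis-promoter reporter transcription units were dosed for 24 h; reporter mRNA was measured by RT-PCR, 6-FAM primer extension, HpaI digestion and capillary electrophoresis, with bidirectional fitting against DMSO baseline.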
# [17] = target: Hepatocyte nuclear factor 3-beta (Homo sapiens) (UniProt Q9Y261); test: ATG_FoxA2_CIS: Attagene CIS-FACTORIAL HepG2 Assay for human Forkhead box A2 (FOXA2) (AID 2282942); settings: HepG2 cis-reporter transcription factor activity, 24 h; actives raise or lower the signal
# Summary of the method: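 Transient MRTU transfection of HepG2 liver cells; 24 h treatment; total RNA → oligo(dT) RT → PCR → FAM primer extension → HpaI cut → CE. Bidirectional fit vs DMSO.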
# [18] = ATG_FoxO_CIS: Attagene CIS-FACTORIAL HepG2 Assay for human Forkhead box O (FoxO) (AID 2282943); settings: HepG2 Attagene cis-reporter, FoxO element, mRNA; actives raise or lower the signal
# Summary of the method: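 HepG2, transient MRTU transfection (cis element, endogenous TFs). Dose 24 h. TriZol RNA → oligo(dT) RT → PCR → 6-FAM primer extension → HpaI cut → CE. Gain/loss vs DMSO.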
# [19] = ATG_GATA_CIS: Attagene CIS-FACTORIAL HepG2 Assay for human GATA Binding Protein (AID 2282944); settings: HepG2 GATA cis-element reporter, Attagene multiplex mRNA; actives raise or lower the signal
# Summary of the method: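 Cells: HepG2, transiently transfected with cis-regulated reporter transcription units. Exposure: 24 h. Detection: RT-PCR plus capillary electrophoresis of FAM-labeled fragments. Analysis: bidirectional, DMSO as baseline.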
# [20] = target: CCAAT/enhancer-binding protein beta (Homo sapiens) (UniProt P17676); test: ATG_C_EBP_CIS: Attagene CIS-FACTORIAL HepG2 Assay for human CCAAT/Enhancer Binding Protein (C/EBP) beta (AID 2282927); settings: HepG2 Attagene cis-factorial transcription factor reporter; actives raise or lower the signal
# Summary of the method: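 Endogenous transcription factor activity in human liver HepG2 cells is inferred from induction of a CEBPB-linked reporter mRNA. Exposure lasts 24 h; activity is fitted in both directions relative to DMSO.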
# Chain of Hepatocyte nuclear factor 3-beta (Homo sapiens) (Q9Y261 whole entry, looked up): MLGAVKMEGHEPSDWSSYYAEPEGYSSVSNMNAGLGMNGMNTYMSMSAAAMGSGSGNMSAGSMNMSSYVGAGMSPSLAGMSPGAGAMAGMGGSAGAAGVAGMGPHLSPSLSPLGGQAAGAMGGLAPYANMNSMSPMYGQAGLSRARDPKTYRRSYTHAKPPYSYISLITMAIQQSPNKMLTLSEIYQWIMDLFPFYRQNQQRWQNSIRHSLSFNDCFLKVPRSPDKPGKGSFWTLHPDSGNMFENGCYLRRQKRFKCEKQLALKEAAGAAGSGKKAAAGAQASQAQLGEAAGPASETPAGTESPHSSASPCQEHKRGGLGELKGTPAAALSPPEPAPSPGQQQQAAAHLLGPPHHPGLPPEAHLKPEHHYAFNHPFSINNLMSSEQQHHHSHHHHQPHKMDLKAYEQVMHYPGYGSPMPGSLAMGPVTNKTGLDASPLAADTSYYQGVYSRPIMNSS
# Chain of Aryl hydrocarbon receptor (Homo sapiens) (P35869 whole entry, looked up): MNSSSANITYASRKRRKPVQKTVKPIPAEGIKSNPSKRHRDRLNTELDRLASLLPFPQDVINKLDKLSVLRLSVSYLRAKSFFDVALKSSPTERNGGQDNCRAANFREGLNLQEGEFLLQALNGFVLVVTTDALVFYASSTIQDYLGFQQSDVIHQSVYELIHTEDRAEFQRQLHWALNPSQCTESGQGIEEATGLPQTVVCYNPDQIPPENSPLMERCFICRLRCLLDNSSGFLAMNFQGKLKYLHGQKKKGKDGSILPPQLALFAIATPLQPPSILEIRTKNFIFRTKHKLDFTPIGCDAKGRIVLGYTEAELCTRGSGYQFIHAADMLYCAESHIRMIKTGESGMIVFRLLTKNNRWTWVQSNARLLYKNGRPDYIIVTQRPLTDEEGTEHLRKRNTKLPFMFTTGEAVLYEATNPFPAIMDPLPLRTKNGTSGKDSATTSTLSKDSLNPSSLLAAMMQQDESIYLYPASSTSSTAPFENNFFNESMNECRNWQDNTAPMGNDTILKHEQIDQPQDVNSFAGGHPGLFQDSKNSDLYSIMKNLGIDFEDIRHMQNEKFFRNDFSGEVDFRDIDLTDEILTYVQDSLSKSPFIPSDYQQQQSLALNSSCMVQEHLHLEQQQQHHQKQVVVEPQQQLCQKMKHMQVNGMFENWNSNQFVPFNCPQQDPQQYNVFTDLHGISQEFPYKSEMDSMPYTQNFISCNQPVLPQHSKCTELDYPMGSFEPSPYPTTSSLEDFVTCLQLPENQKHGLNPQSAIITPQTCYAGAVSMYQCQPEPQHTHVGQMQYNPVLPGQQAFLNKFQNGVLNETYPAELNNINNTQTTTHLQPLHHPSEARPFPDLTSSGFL
# Chain of Transcription factor E2F1 (Homo sapiens) (Q01094 whole entry, looked up): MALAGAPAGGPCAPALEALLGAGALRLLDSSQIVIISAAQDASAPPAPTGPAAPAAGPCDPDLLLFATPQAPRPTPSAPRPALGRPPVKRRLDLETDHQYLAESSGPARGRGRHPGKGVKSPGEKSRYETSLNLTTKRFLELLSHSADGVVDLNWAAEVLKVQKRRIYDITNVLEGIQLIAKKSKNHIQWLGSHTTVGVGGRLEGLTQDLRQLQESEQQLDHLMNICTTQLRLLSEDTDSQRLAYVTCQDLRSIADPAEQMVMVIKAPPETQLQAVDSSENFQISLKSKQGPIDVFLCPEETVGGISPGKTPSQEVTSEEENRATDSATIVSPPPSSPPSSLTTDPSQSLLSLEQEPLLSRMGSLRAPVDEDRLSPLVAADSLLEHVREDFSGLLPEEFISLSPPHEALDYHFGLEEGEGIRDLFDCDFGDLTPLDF
# Chain of Retinoic acid receptor alpha (Homo sapiens) (P10276 whole entry, looked up): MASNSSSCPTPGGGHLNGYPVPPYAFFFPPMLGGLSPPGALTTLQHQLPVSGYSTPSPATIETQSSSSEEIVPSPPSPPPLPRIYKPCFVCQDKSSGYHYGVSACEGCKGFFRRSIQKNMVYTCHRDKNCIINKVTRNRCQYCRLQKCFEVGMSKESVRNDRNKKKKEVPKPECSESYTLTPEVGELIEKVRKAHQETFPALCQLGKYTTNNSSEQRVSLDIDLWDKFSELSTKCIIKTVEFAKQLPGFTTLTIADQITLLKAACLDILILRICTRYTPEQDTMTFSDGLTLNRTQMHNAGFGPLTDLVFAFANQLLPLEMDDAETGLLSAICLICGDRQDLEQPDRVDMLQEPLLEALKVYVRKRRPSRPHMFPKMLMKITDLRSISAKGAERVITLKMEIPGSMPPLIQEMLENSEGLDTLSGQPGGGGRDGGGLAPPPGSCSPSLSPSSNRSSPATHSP
# Chain of CCAAT/enhancer-binding protein beta (Homo sapiens) (P17676 whole entry, looked up): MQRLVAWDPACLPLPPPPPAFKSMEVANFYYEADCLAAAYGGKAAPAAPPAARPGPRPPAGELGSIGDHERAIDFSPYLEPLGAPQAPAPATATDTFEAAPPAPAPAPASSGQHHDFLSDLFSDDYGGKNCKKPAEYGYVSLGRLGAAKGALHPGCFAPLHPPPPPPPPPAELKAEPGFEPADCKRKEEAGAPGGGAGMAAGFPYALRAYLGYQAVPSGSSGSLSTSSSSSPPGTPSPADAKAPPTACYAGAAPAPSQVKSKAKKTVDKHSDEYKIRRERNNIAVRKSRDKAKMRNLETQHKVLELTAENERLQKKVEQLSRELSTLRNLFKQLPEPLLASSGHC
structure (smiles),measurement,setting,value
CCc1cccc(CC)c1,outcome,[1],inactive
same,outcome,[2],inactive
same,outcome,[3],inactive
same,outcome,[4],inactive
same,outcome,[5],inactive
same,outcome,[6],inactive
same,outcome,[7],inactive
same,outcome,[8],inactive
same,outcome,[9],inactive
same,outcome,[10],inactive
same,outcome,[11],inactive
same,outcome,[12],inactive
same,outcome,[13],inactive
same,outcome,[14],inactive
same,outcome,[15],inactive
same,outcome,[16],inactive
same,outcome,[17],inactive
same,outcome,[18],inactive
same,outcome,[19],inactive
CCCCC1CCC(=O)O1 (stereo not given),outcome,[1],inactive
same,outcome,[2],inactive
same,outcome,[3],inactive
same,outcome,[4],inactive
same,outcome,[5],inactive
same,outcome,[6],inactive
same,outcome,[7],inactive
same,outcome,[8],inactive
same,outcome,[9],inactive
same,outcome,[10],inactive
same,outcome,[11],inactive
same,outcome,[12],inactive
same,outcome,[13],inactive
same,outcome,[15],inactive
same,outcome,[16],inactive
same,outcome,[17],inactive
same,outcome,[18],inactive
same,outcome,[19],inactive
O=C(O)C1CCC(C(=O)O)CC1 (stereo not given),outcome,[2],inactive
same,outcome,[20],inactive
same,outcome,[3],inactive
same,outcome,[4],inactive
same,outcome,[5],inactive
same,outcome,[6],inactive
same,outcome,[7],inactive
same,outcome,[8],inactive
same,outcome,[9],inactive
same,outcome,[10],inactive
same,outcome,[11],inactive
same,outcome,[12],inactive
same,outcome,[13],inactive
same,outcome,[14],inactive
same,outcome,[15],inactive
same,outcome,[16],inactive
same,outcome,[17],inactive
same,outcome,[18],inactive
same,outcome,[19],inactive
CC1(C)C(=O)N(CO)C(=O)N1CO,outcome,[1],inactive
same,outcome,[2],inactive
same,outcome,[3],inactive
same,outcome,[4],inactive
same,outcome,[5],inactive
same,outcome,[6],inactive
same,outcome,[9],inactive
same,outcome,[10],inactive
same,outcome,[11],inactive
same,outcome,[12],inactive
same,outcome,[14],inactive
same,outcome,[15],inactive
same,outcome,[16],inactive
same,outcome,[17],inactive
same,outcome,[18],inactive
same,outcome,[19],inactive
CC(=O)OC/C=C(/C)CCC=C(C)C,outcome,[1],inactive
same,outcome,[2],inactive
same,outcome,[3],inactive
same,outcome,[6],inactive
same,outcome,[7],inactive
same,outcome,[8],inactive
same,outcome,[9],inactive
same,outcome,[10],inactive
same,outcome,[11],inactive
same,outcome,[12],inactive
same,outcome,[13],inactive
same,outcome,[14],inactive
same,outcome,[15],inactive
same,outcome,[16],inactive
same,outcome,[17],inactive
same,outcome,[18],inactive
same,outcome,[19],inactive
CCCCOCC(C)O (stereo not given),AC50,[1],129 nM (active)
same,outcome,[2],inactive
same,outcome,[3],inactive
same,outcome,[4],inactive
same,outcome,[5],inactive
same,outcome,[6],inactive
same,outcome,[7],inactive
same,outcome,[9],inactive
same,outcome,[12],inactive
same,outcome,[15],inactive
same,outcome,[16],inactive
same,outcome,[18],inactive
CCOB(OCC)OCC,outcome,[1],inactive
same,outcome,[2],inactive
same,outcome,[3],inactive
same,outcome,[4],inactive
same,outcome,[5],inactive
same,outcome,[6],inactive
same,outcome,[8],inactive
same,outcome,[9],inactive
same,outcome,[10],inactive
same,outcome,[11],inactive
same,outcome,[12],inactive
same,outcome,[13],inactive
same,outcome,[14],inactive
same,outcome,[16],inactive
same,outcome,[17],inactive
same,outcome,[18],inactive
same,outcome,[19],inactive
C=C[C@@]1(C)CC(=O)[C@]2(O)[C@@]3(C)[C@@H](O)CCC(C)(C)[C@@H]3[C@H](O)[C@H](OC(C)=O)[C@@]2(C)O1,AC50,[1],2590 nM (active)
same,AC50,[2],3450 nM (active)
same,AC50,[3],476 nM (active)
same,AC50,[4],510 nM (active)
same,outcome,[5],inactive
same,outcome,[6],inactive
same,outcome,[8],inactive
same,AC50,[9],3810 nM (active)
same,outcome,[10],inactive
same,outcome,[11],inactive
same,outcome,[12],inactive
same,outcome,[13],inactive
same,outcome,[14],inactive
same,AC50,[15],895 nM (active)
same,outcome,[16],inactive
same,outcome,[18],inactive
same,outcome,[19],inactive
